# Assay results taken from the supplement of paper PMC6555819.
# System: RARb homodimer (NR concentration 270 nM)
# Assay: PBM binding z-score (relative to random genomic background probes); higher = stronger binding; sequences stand for … in GC…GCGATTGACAGCGTAGAATGAAGG
# Procedure, shortened: (§1)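 Custom Agilent 4×180K protein-binding microarrays carried double-stranded probes. Their 34-nt variable regions held direct-repeat seeds, single-nucleotide variants, half-site ablations and random human genomic background sequences. Arrays were incubated 1 h with ligand-free nuclear receptor dimers in PBS pH 7.4, 2% milk, 0.02% Triton X-100, 1 mM DTT, 0.2 mg/mL BSA and 0.4 mg/ml salmon testes DNA. Antibodies against each partner (one per run) detected binding, and scanned fluorescence was regression-normalized. Binding z-scores use random background probes as reference.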
row,Sequence,PBM binding z-score
1,CCTAACAGGCCAATCTGGGTCACTCAAGGCTTGA,2.38
2,CTCGAAAGGTCGTGCTCAGGTGAGTTTACCAAAC,2.8
3,CCAACTGGGGCAAGGTTACCATAACGCACAGCCA,1.51
4,TCTATTAGTTTATTAGGGCAACCGAAACAGCGGA,1.56
5,GCGACTGGGGCCTCAGCAGGTTACCATAACTTAA,0.199
6,TCGAGTACGTTAGGGGCATTCAGAATGGCGTCGA,0.267
7,CGTCCAAGGTCATAGGAGGTCGGTGAAGACAGAT,4.09
8,AGTCAAAGTTCATCTAGGTACCGTAAGATATGCT,3.72
9,CGTCAAAGTTCAACTAGGGTAACGTAAAGCACGC,4.3
10,TCGAGTAGCTTAGTCGGGGCATTCAGCCAACATA,-0.405
11,GCATATAGGTGATACAAGGTGAAAGTCCGATTGT,0.997
12,CCTACTGGGCCATCAGGTCATAGATATCAACGTT,2.46
13,ATCTCTAGGTAACCAAGTTCCGTGAATGCCGAAC,-0.23
14,CCTAGCAGGCCAATCAGGGTCACTCAAGGCTTGA,3.13
15,ATCTCTAGGTAACCCAGTTCAGTGAATGCCGAAC,0.825
16,CAAACTAGGTCACAGAGGTCAAAGCCCGTGCGTA,5.57
17,CAAACTAGGTCACGACAGGTCAAAGTCGAATGAC,4.83
18,CCTGCTAGGTCAATAGTCAGCTAAAGCAGCTCGC,2.18
19,GGAAGGAGGGCAAAGTTGATAGCATCTGTCGACG,1.91
20,TCATATAGGTACAGGTGAAAGTCGAACGATATGA,0.469

row,Sequence,PBM binding z-score
1,CGAACGAGGGCATCAGTTGATAGCAAATGCCGAT,0.822
2,AGAACGAGGGCAATGAGTTAATAGCACGGGTGGC,1.08
3,CAAACTAGGTCAAGGTCAAGGTCGGTTTGTGCCA,5.4
4,CGTCAAAGTTCAAGATAACGTAACAGAAAGCAGC,3.44
5,CCTAGTTGGTCAAGGTCACACAAGCTATAGGTAC,4.53
6,GCAGGCAGGTGAAACGCAGGTAACTCAGGGTGGC,-0.0937
7,CGAACTAGGTTATTGACAGGACAGTGAATAGTAA,0.991
8,CGAACTAGGTCATTGACAGGACACTGAATAGTAA,2.8
9,CGTCAAGGTTCAACTAAGGTAACGTAAAGCACGC,2.36
10,CTCGAAAGGTCGGTCGAGGTGAGTATACGGATAA,2.4
11,TCAGACAGATGAAGGTAACTCAGGTACGCAGTCG,-0.403
12,CGAACGAGGGCATGAGTTAATAGCAAATGCCGAT,0.53
13,GCTTGTAGATCAGGGTTAAGAAAGACTAAGCTAA,0.053
14,AATAGCAGGCCAAGTTTGGGTCACTCAAACAAAG,2.31
15,GCGACTGGGGCATCAGCATGTTACCATAACTTAA,0.222
16,CGTCCAAGGTTAGCAGGTCAGTGAAAGCGACGTG,3.14
17,ATCTCTAGGTAAGACTAAGTTCAGTGAAGAACGC,1.85
18,GCTTACGGGTCATAGGTTATAGCATGAATAGAAT,2.49
19,TGAATAAGGTTAAAGATCAGGGAACGTGGCGTCG,1.04

# System: RARg:RXRa (NR concentration 270 nM, RXRa partner concentration 90 nM)
# Assay: as above
# Procedure, shortened: as §1
row,Sequence,PBM binding z-score
1,CCTAACAGGCCAATCTGGGTCACTCAAGGCTTGA,1.47
2,CTCGAAAGGTCGTGCTCAGGTGAGTTTACCAAAC,5.22
3,CCAACTGGGGCAAGGTTACCATAACGCACAGCCA,0.917
4,TCTATTAGTTTATTAGGGCAACCGAAACAGCGGA,1.15
5,GCGACTGGGGCCTCAGCAGGTTACCATAACTTAA,-0.489
6,TCGAGTACGTTAGGGGCATTCAGAATGGCGTCGA,0.169
7,CGTCCAAGGTCATAGGAGGTCGGTGAAGACAGAT,6.01
8,AGTCAAAGTTCATCTAGGTACCGTAAGATATGCT,5.39
9,CGTCAAAGTTCAACTAGGGTAACGTAAAGCACGC,5.87
10,TCGAGTAGCTTAGTCGGGGCATTCAGCCAACATA,-0.536
11,GCATATAGGTGATACAAGGTGAAAGTCCGATTGT,0.873
12,CCTACTGGGCCATCAGGTCATAGATATCAACGTT,2.03
13,ATCTCTAGGTAACCAAGTTCCGTGAATGCCGAAC,0.14
14,CCTAGCAGGCCAATCAGGGTCACTCAAGGCTTGA,2.79
15,ATCTCTAGGTAACCCAGTTCAGTGAATGCCGAAC,0.714
16,CAAACTAGGTCACAGAGGTCAAAGCCCGTGCGTA,7.25
17,CAAACTAGGTCACGACAGGTCAAAGTCGAATGAC,6.43
18,CCTGCTAGGTCAATAGTCAGCTAAAGCAGCTCGC,3.06
19,GGAAGGAGGGCAAAGTTGATAGCATCTGTCGACG,2.07
20,TCATATAGGTACAGGTGAAAGTCGAACGATATGA,0.866

row,Sequence,PBM binding z-score
1,CGAACGAGGGCATCAGTTGATAGCAAATGCCGAT,0.928
2,AGAACGAGGGCAATGAGTTAATAGCACGGGTGGC,1.43
3,CAAACTAGGTCAAGGTCAAGGTCGGTTTGTGCCA,6.25
4,CGTCAAAGTTCAAGATAACGTAACAGAAAGCAGC,5.28
5,CCTAGTTGGTCAAGGTCACACAAGCTATAGGTAC,4.81
6,GCAGGCAGGTGAAACGCAGGTAACTCAGGGTGGC,0.946
7,CGAACTAGGTTATTGACAGGACAGTGAATAGTAA,1.04
8,CGAACTAGGTCATTGACAGGACACTGAATAGTAA,4.6
9,CGTCAAGGTTCAACTAAGGTAACGTAAAGCACGC,3.57
10,CTCGAAAGGTCGGTCGAGGTGAGTATACGGATAA,3.1
11,TCAGACAGATGAAGGTAACTCAGGTACGCAGTCG,0.326
12,CGAACGAGGGCATGAGTTAATAGCAAATGCCGAT,1.2
13,GCTTGTAGATCAGGGTTAAGAAAGACTAAGCTAA,0.416
14,AATAGCAGGCCAAGTTTGGGTCACTCAAACAAAG,2.53
15,GCGACTGGGGCATCAGCATGTTACCATAACTTAA,0.263
16,CGTCCAAGGTTAGCAGGTCAGTGAAAGCGACGTG,2.7
17,ATCTCTAGGTAAGACTAAGTTCAGTGAAGAACGC,0.933
18,GCTTACGGGTCATAGGTTATAGCATGAATAGAAT,4.99
19,TGAATAAGGTTAAAGATCAGGGAACGTGGCGTCG,2.51
